Test results taken from PubChem BioAssay (NCI).
The panel holds about 79,000 compounds, 15% with a hit somewhere; the sample as a whole holds those more often. Cut-off read from the data, not from the text of the source: active = growth inhibition above about 70%; inactive = the rest.

Columns and labels:
[1] = NCI Yeast Anticancer Drug Screen. Data for the rad50 strain (AID 155);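 note: 0% = growth of vehicle-only cultures of the same strain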; details: S. cerevisiae rad50 strain growth inhibition; at 50.0 µM; active compounds read high
Summary of the method: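 Genetically altered yeast (DNA repair pathway); compound treatment; growth inhibition vs vehicle ctrl.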

[2] = NCI Yeast Anticancer Drug Screen. Data for the mec2-1 strain (AID 157); details: S. cerevisiae mec2-1 strain, at 50.0 µM, active compounds read high
Summary of the method: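 Test agents were screened against the mec2-1 yeast strain, with defined DNA repair or cell cycle alteration. Growth was scored as inhibition against vehicle-only controls.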

[3] = NCI Yeast Anticancer Drug Screen. Data for the sgs1 mgt1 strain (AID 161);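 note: 0% = growth of cultures given vehicle only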; details: S. cerevisiae sgs1 mgt1 strain, at 50.0 µM, active compounds read high
Summary of the method: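 Mutant yeast exposed to compound; growth scored against vehicle-only wells.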

[4] = NCI Yeast Anticancer Drug Screen. Data for the cln2 rad14 strain (AID 165);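 note: 0% = growth equal to vehicle treated cultures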; details: S. cerevisiae cln2 rad14 strain, at 50.0 µM, active compounds read high
Summary of the method: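 Growth of compound-exposed yeast (cln2 rad14 genotype) measured and expressed as inhibition relative to vehicle.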

[5] = NCI Yeast Anticancer Drug Screen. Data for the bub3 strain (AID 167); details: S. cerevisiae bub3 mutant strain, at 50.0 µM, active compounds read high
Summary of the method: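 Yeast carrying a defined mutation is treated with each compound, and growth is compared with that of vehicle-exposed cells to give inhibition.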

[6] = NCI Yeast Anticancer Drug Screen. Data for the mlh1 rad18 strain (AID 175); details: S. cerevisiae mlh1 rad18 strain growth inhibition; at 50.0 µM; active compounds read high
Summary of the method: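 In this whole-cell yeast screen, a strain with altered DNA damage repair is challenged with compound, and its growth is measured against matched vehicle-treated controls.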

Measured: growth inhibition

O=[N+]([O-])c1ccc(N=Nc2ccc(O)c3ccccc23)cc1
inactive: [1] 13.3% | [2] 1.45% | [3] 21.9% | [4] 16.6% | [5] -25.2% | [6] -9.35%

O=[N+]([O-])c1ccc(/C=C/C=C/c2ccccc2)c(Cl)c1
inactive: [1] -8.75% | [2] -18.3% | [3] -3.4% | [4] -45.1% | [5] -4.85% | [6] -11.4%

CC(=O)Cc1cc(-c2cc(CC(C)=O)[nH]n2)n[nH]1
inactive: [1] -45.1% | [2] -22.1% | [3] -24.1% | [4] -25.5% | [5] -5.45% | [6] -5%

COC(=O)C(O)c1ccccc1 (configuration not stated)
inactive: [1] 21.4% | [2] 11.3% | [3] 5.55% | [4] 23.7% | [5] 11.1% | [6] 20%

O=S(=O)(Cc1ccccc1)c1ccccc1
inactive: [1] 4.6% | [2] 1.1% | [3] 2.1% | [4] -0.8% | [5] -17.5% | [6] 23.9%

Cc1cc2ccccc2c(O)c1C#N
inactive: [1] 32.5% | [2] 17.9% | [3] 6.3% | [4] -4.3% | [5] 1.3% | [6] 48.9%

CC1CCCC(CC(N)=O)CC1 (configuration not stated)
inactive: [1] 7.8% | [2] 1.05% | [3] 2.1% | [4] 1.3% | [5] 0.7% | [6] 4.2%

COc1ccccc1N=Nc1c(O)ccc2cc(S(=O)(=O)O)ccc12
inactive: [1] -14.7% | [2] 6.9% | [3] 6.75% | [4] 9.95% | [5] -2.75% | [6] -13.2%

O=[N+]([O-])c1ccc(S(=O)(=O)NN=C2CCCCC2)cc1
inactive: [1] 19.9% | [2] 13.2% | [3] 8.1% | [4] -31% | [5] 8.85% | [6] 37.8%

O=C1N(C[P+](c2ccccc2)(c2ccccc2)c2ccccc2)CCCN1C[P+](c1ccccc1)(c1ccccc1)c1ccccc1
inactive: [1] 17.4% | [2] 7.4% | [3] 3.55% | [4] 14.9% | [5] 15.1% | [6] 12.3%

Nc1ccc(N)c([N+](=O)[O-])c1
inactive: [1] -30.9% | [2] -17.8% | [3] -27.3% | [4] -39% | [5] -14.8% | [6] -15.2%

COc1cccc(O)c1O
inactive: [1] 3.45% | [2] 9.4% | [3] 1.2% | [4] 16.9% | [5] 9.95% | [6] 19.4%

C=CCc1cc(C(C)=O)cc(OC)c1O
inactive: [1] -16.1% | [2] -6.7% | [3] 5.7% | [4] -16.5% | [5] -34.4% | [6] -19.4%

CCCCOC(=O)c1ccc(C(C)C)cc1
inactive: [1] 8.85% | [2] 6.85% | [3] 8.65% | [4] -19.4% | [5] 7.55% | [6] 4.35%

CCCCCCCCCCC1CO1 (configuration not stated)
inactive: [1] 4.95% | [2] -4.15% | [3] -7% | [4] -23.1% | [5] -13.9% | [6] -8.05%

O=C(O)C(Cc1ccccc1)C(=O)O
inactive: [1] 5.8% | [2] -7.15% | [3] -27.7% | [4] -33% | [5] -18.4% | [6] -7.2%

O=C(O)/C=C/c1ccc2c(c1)CCC2
inactive: [1] 28.6% | [2] 18.1% | [3] 48.4% | [4] 23.8% | [5] 50.6% | [6] 42.2%

CCn1c(=O)n(C)c2c(=O)n(C)c(=O)n(C)c21
inactive: [1] 21.6% | [2] -3.8% | [3] -13.3% | [4] 1% | [5] 1.4% | [6] 2.2%

CCc1nc(N)nc(N)c1-c1ccc(Cl)cc1
inactive: [1] -9.9% | [2] 2.9% | [3] -4.45% | [4] -42.5% | [5] -14% | [6] -21.2%

CCCCN(CCCC)CCCO
inactive: [1] -14.4% | [2] -24.5% | [3] -11.3% | [4] -27.7% | [5] -2.7% | [6] -21.1%

COc1ccccc1C1OC2=Nc3cc(C)c(C)cc3NC2C1=O (configuration not stated)
inactive: [1] 11.1% | [2] -9.95% | [3] -1.95% | [4] -9.25% | [5] -21.1% | [6] 5.95%

Cc1cc(OCCO)cc(C)c1Cl
inactive: [1] -20.9% | [2] -65.8% | [3] -16.4% | [4] 2.35% | [5] -10.5% | [6] -12.3%

COc1cc2c(cc1OC)[C@H](C(=O)O)[C@@H](c1ccc(OC(C)C)c(OC)c1)N(C)C2=O
inactive: [1] 6.05% | [2] -10% | [3] 7.2% | [4] -15.2% | [5] 15.4% | [6] -9.05%

CCN(CC)C(=O)/C=C(/C)c1ccccc1
inactive: [1] -12.6% | [2] -2.65% | [3] -22.2% | [4] -6.95% | [5] 4.25% | [6] -29.8%

c1cc2cccc3c4cccc5cccc(c(c1)c23)c54
inactive: [1] -18.9% | [2] -22.6% | [3] -17.9% | [4] 10.8% | [5] -4.15% | [6] -15.4%

CN(C)c1ccc(S(=O)(=O)O)cc1
inactive: [1] 1.3% | [2] -3.65% | [3] 6.65% | [4] 10% | [5] 2.55% | [6] 21.9%

CC1(C)OC(=O)C(c2ccsc2)C(=O)O1
inactive: [1] -6.25% | [2] -9.35% | [3] -20.4% | [4] 32.8% | [5] -7.05% | [6] -3.7%

O=C(Nc1ccccc1C(=O)NCC1CC1)c1cccs1
inactive: [1] -13.1% | [2] -29.9% | [3] 3.4% | [4] 5.35% | [5] 5.9% | [6] -1.6%

CC(=O)Nc1ccc(NC(C)=O)c2c1C(=O)c1ccccc1C2=O
inactive: [1] 5.55% | [2] -24.1% | [3] -10.3% | [4] 2.15% | [5] -19.3% | [6] 23.9%

CCc1nn(Cc2ccccc2)c2nc(C)c(CCc3ccccc3)c(Cl)c12
inactive: [1] -6.85% | [2] -4.6% | [3] -0.45% | [4] 2.6% | [5] 7.35% | [6] -2.75%

CC(O)COc1ccc(-c2ccccc2)cc1 (configuration not stated)
inactive: [1] 5.5% | [2] -2.9% | [3] 33% | [4] 15.9% | [5] 28.1% | [6] 19.9%

COc1cc2c(cc1O)CC[C@@H]1C2CC[C@@]2(C)C1CC[C@@H]2O (some centres not stated)
inactive: [1] -11.6% | [2] -13.4% | [3] -15.2% | [4] -26.6% | [5] -13.8% | [6] 18.3%

c1cc[n+](C2c3ccccc3C([n+]3ccccc3)c3ccccc32)cc1 (configuration not stated)
inactive: [1] 25.2% | [2] 18.8% | [3] 16.9% | [4] -23.9% | [5] 28% | [6] 41.5%

COc1ccc(C2(O)CCCCC2)cc1
inactive: [1] 17.7% | [2] -13.2% | [3] 2.85% | [4] 6.45% | [5] 7.35% | [6] 28.2%

NC(CSC(c1ccccc1)(c1ccccc1)c1ccccc1)C(=O)O (configuration not stated)
inactive: [1] 1.4% | [2] -18.8% | [3] -28.9% | [4] 20.8% | [5] -8.25% | [6] -42.2%

COC(=O)C(C)Oc1ccc(OC#N)cc1 (configuration not stated)
inactive: [1] -21.3% | [2] -14.1% | [3] 8.9% | [4] -3% | [5] 6.25% | [6] 23.5%

Cc1c(C(=O)O)c(=O)n(-c2ccccc2)n1C
inactive: [1] 3.1% | [2] -10.2% | [3] -8.75% | [4] 11% | [5] -16.9% | [6] 13.6%

O=[N+]([O-])c1ccc(O)c(S(=O)(=O)O)c1
inactive: [1] 8.55% | [2] -20.6% | [3] 7.65% | [4] 15.7% | [5] -0.45% | [6] 4.1%

CC(=O)Oc1ccc(Br)cc1C(=O)O
inactive: [1] -15.2% | [2] -24.2% | [3] -9.7% | [4] -26.9% | [5] -10.6% | [6] 4.15%

COc1nc(N)nc2c1ncn2C1OC(CO)CC1O (configuration not stated)
inactive: [1] 13.4% | [2] -3.2% | [3] -3.5% | [4] 10.9% | [5] 0.55% | [6] 25.8%

C#Cc1cccc(NC(=O)c2ccc(Cl)cc2Cl)c1
inactive: [1] 9.95% | [2] -9.7% | [3] 26.6% | [4] 24.2% | [5] 25% | [6] 15.7%

COc1cc(-c2ccc(NC(=O)NC3CC3)c(OC)c2)ccc1NC(=O)NC1CC1
inactive: [1] -26.9% | [2] -23.2% | [3] -24.1% | [4] 3.15% | [5] -25.2% | [6] -25.8%
